Source: PubChem BioAssay (National Center for Advancing Translational Sciences (NCATS))
This is a sample that favours compounds with a hit; in the whole collection about 2.6% have one here.
GFP derepression – epigenetic GFP locus derepression in mouse cells; AID 597; Potency, µM (titrated, usually from 46.1 µM), for the others: at the highest dose GFP derepression (activation); mouse C127i GFP locus derepression, cytometry, 30 h; 68,000 tested, 0.09% active; note: % of control where 0% means no effect
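Murine C127i mammary cells carrying a silenced, stably integrated CMV-driven GFP reporter were treated with compound for 30 hours at 37 C. After PBS washes, GFP-positive cells were counted by laser-scanning microplate cytometry.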
HBB splice mod – modulators of hemoglobin beta chain splicing. AID 925. HBB splicing reporter cell assay, activation; EGFP reporter with mutant IVS2-654 intron; response scale: normalised to 500 nM splice-correcting PNA. 65,000 tested, 0.06% active. Potency, µM (highest dose often 46.1 µM), for the others: at the top dose activation, actives largely listed as activators; note: potency is the fitted concentration of half-maximal effect; 0% is about no effect
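HeLa cells stably expressing EGFP interrupted by mutant beta-globin intron 2 (IVS2-654), 500/well in 2% FCS. Treated with compound for 2 days at 37C. Splicing correction scored as total well GFP intensity (488 nm excitation, 500-520 nm emission); 500 nM antisense PNA served as control.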
Luciferase inh – blocks Photinus pyralis firefly luciferase activity. AID 411. purified firefly luciferase, luminescence, 8 min. P08659. Potency, µM (highest dose often 57.1 µM), inactives show at the top dose activity change, negative = inhibition, most hits filed as inhibitors. 72,000 tested, 2.2% active; note: potency is the fitted concentration of half-maximal effect; % is set by controls: 0 for no effect and ±100 for the full control effect; nearly all actives have a fitted effect of over 40% in size
Target sequence (P08659 whole entry, looked up): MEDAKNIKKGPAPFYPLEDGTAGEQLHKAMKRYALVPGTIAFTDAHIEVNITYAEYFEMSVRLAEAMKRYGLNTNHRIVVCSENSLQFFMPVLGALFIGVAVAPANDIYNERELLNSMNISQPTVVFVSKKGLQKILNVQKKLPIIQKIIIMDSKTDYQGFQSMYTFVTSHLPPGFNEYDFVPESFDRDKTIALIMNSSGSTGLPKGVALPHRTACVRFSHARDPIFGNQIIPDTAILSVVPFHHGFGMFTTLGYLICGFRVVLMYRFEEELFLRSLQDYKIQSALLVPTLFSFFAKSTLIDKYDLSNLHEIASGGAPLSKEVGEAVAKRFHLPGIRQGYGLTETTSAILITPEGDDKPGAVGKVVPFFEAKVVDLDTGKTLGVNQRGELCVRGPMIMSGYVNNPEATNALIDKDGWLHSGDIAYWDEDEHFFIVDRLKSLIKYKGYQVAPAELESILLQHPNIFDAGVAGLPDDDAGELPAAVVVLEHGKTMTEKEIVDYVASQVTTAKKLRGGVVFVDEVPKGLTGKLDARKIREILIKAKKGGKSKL
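Inhibition of light generation by firefly luciferase from ATP and luciferin was profiled with concentration-response curves per sample, ATP held at 10 uM within the enzyme's linear range. Plates were read by luminescence after an 8-minute ambient incubation.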
Bst PK mod – pyruvate kinase (B. stearothermophilus) modulation. Potency, µM. purified pyruvate kinase, luminescence ATP production; ribose 5-phosphate activator present at AC10. 51,000 tested, 1.2% active; in the data active = potency below about 11 µM; inconclusive = mostly about 12 µM to 25 µM;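 the screen sought inhibitors and activators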;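 note: potency is the fitted concentration of half-maximal effect; scaled between full activation by ribose 5 phosphate and full inhibition by luteolin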
Numbers without * were called inactive; i = inactive; ? = inconclusive; / = no result shown; [ ] = remark or other dose. Unless noted, calls come from the whole dose curve; as a rule, active = well fitted curve in the direction sought with a large enough effect; inconclusive = small, poorly fitted or top-dose-only effect, or another doubt; inactive = no such curve, though single readings can be large; an effect the other way counts as inactive or inconclusive.

SMILES	GFP derepression	HBB splice mod	Luciferase inh	Bst PK mod
COCCn1cnc2c(c1=O)c1nc3ccccc3nc1n2/N=C/c1cccc(OC)c1OC	2%	1%[0.369 µM]	5%	3.6*
C[C@H]1CC[C@H]2C(=O)N3[C@H](c4ccc(Br)cc4)[C@@H](C)CC[C@H]3C(=O)N2[C@@H]1c1ccc(Br)cc1	/	0%[9.22 µM]	0%[11.4 µM]	/
COc1ccc(Oc2ncc3nc(-c4ccc(F)cc4)c(=O)n(Cc4cccs4)c3n2)cc1	8%[9.22 µM]	3%	-1%[11.4 µM]	/
O=C1C(C=NCCN2CCOCC2)=C(O)c2ccccc21	0%	0%[0.0738 µM]	13µM*	/
CN(C)c1cccc(-c2nnc(SCCCC#N)o2)c1	-1%	0%	16µM*	i
C=CCNc1ncnc2c1[nH]c1ccc(C)cc12	0%	-3%[57.5 µM]	10µM*	?
CN(C)CCC(=O)[C@@]1(O)CC[C@H]2[C@H]3CC=C4C[C@@H](O)CC[C@]4(C)[C@H]3CC[C@]21C	?	3%[9.22 µM]	4%[11.4 µM]	/
O=c1c(-c2cccs2)nc2cnc(N3CCOCC3)nc2n1-c1ccccc1	0%[9.22 µM]	6%	0%[11.4 µM]	/
FC(F)(F)c1cc(CN2CCC3(CCNCC3)CC2)cc(C(F)(F)F)c1	9%[9.22 µM]	4%	1%[11.4 µM]	/
COCc1cc(=O)[nH]c(Nc2nc3ccccc3o2)n1	5%[20.6 µM]	/	-15%[25.5 µM]	>26
Cc1oc(-c2ccccc2)cc1C(=O)Nc1cccc(C(=O)O)c1	0%	0%	-3%	>57
Cc1cc(Nc2ccc(O)cc2)ccc1N	/	0%	/	/
Cn1c(=O)c2cn(-c3ccc4c(c3)OCCO4)cc2n(C)c1=O	1%	1%[57.5 µM]	-14%	5.6*
OCCOCCNc1ncnc2c1cnn2-c1ccccc1	-4%[20.6 µM]	/	-11%[25.5 µM]	>26
O=Cc1ccc(OC2C=CC(c3ccccc3)OC2CO)cc1 (stereo unspecified)	/	0%[9.22 µM]	/	/
c1ccc2c(c1)Cn1c-2nc2ccccc21	-2%	1%[0.369 µM]	13µM*	?
COC(=O)N1CCC2(CCN(Cc3ccccc3)CC2)CC1	-2%[9.22 µM]	1%	1%[11.4 µM]	/
CCn1cnc2sc(-c3ccccc3)cc2c1=O	4%	-2%[57.5 µM]	13µM*	?
O=C(Nc1ccc(N2CCCC2)cc1)c1ccc(Br)o1	-2%	-1%[0.0738 µM]	2.5µM*	/
CCc1ccc(O)c(N=Cc2ccccc2O)c1	-7%	0%[9.22 µM]	-2%	/
Cc1ccc2nc(N3CCN(C)CC3)c(C#N)cc2c1	0%	/	-2%	>57
C=CCn1c(-c2ccc(OC)cc2)nc2ccccc21	2%	-1%	25µM*	/
COc1ccccc1-c1cncnc1-n1ccnc1	6%[9.22 µM]	1%	2%[2.29 µM]	/
c1cc(-c2nc3cc(Cc4ccc5oc(-c6ccncc6)nc5c4)ccc3o2)ccn1	-1%	/	-2%	>57
C=CCn1c(C)cc(C(=O)COc2ncnc3sccc23)c1C	7%	0%[57.5 µM]	13µM*	?
SMILES	GFP derepression	HBB splice mod	Luciferase inh	Bst PK mod
O=C(Nc1ccc2c(c1)OCCO2)c1cncc(Br)c1	-1%	0%	10µM*	i
COc1ccc(-c2nc3ccccc3s2)cc1O	8%	-1%	1µM*	0.64*
COc1ccc(/C=N/n2cc(-c3ccccc3)nc2N)cc1	9%	0%[9.22 µM]	-3%	/
O=C(Nc1ccc2sccc2c1)c1ccc(Cl)s1	/	0%	1.6µM*	/
Cc1ccccc1OCC(=O)Nc1cccc(N(C)S(C)(=O)=O)c1	-2%	-1%	20µM*	/
O=C(Nc1ccc2c(c1)OCCO2)c1ccc(CN2CCOCC2)cc1	-1%	/	16µM*	/
N[C@@H](CSC1(c2ccc(Cl)cc2)c2ccccc2-c2ccccc21)C(=O)O	2%[9.22 µM]	3%[9.22 µM]	3%[11.4 µM]	/
O=C(CSc1nnc(SCc2ccc(Cl)cc2)s1)N1CCN(C(=O)c2ccco2)CC1	1%	1%	4µM*	/
CC(C)Oc1ccc(NC(=O)Oc2ccccc2)cc1	0%	0%[0.0738 µM]	13µM*	/
COc1cc(=O)n(C)c2cc(N(C)C)ccc12	2%	1%[0.369 µM]	-3%	4.9*
O=C(COC(=O)c1cccs1)c1ccccc1	-1%	-2%	5µM*	?
COC(=O)Cc1cc(=O)[nH]c(Nc2nc3ccccc3o2)n1	0%	-1%[0.0738 µM]	16µM*	/
CN(C)C(=O)c1ccc(-c2cc(NCc3ccccc3)ncn2)cc1	-3%[9.22 µM]	0%	4%[2.29 µM]	/
